Potency and outcome data for nine molecules are collected here from PubChem BioAssay (Tox21).

A short description of assay [1]: qHTS assay to identify small molecule that activate the aryl hydrocarbon receptor (AhR) signaling pathway - cell viability counter screen (AID 743086). Note: nearly all actives have a fitted effect of over 45% in size. Note: potency is the fitted concentration of half-maximal effect. Put shortly: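 HepG2-AhR-luc (HG2L7.5c1) cells, 4000/well, were preincubated 5 h at 37C, exposed to compound in qHTS format for 24 hr at 37C, then given CellTiter-Fluor for 30 min; viability was read as fluorescence in the reporter wells.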
(Quantitative high-throughput screening tests each substance at several concentrations.)

A short description of assay [2]: qHTS assay to identify small molecule antagonists of the peroxisome proliferator-activated receptor gamma (PPARg) signaling pathway - cell viability counter screen (AID 743194). Note: nearly all actives have a fitted effect of over 55% in size. Note: potency is the fitted concentration of half-maximal effect. The settings on record: Potency: co-treated with 50 nM rosiglitazone unless noted. The essentials: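 PPARg-UAS-bla HEK293H cells were plated, rested 5 h at 37 C, then treated with compounds plus rosiglitazone (50 nM final) for 17 h at 37 C; viability was then read by CellTiter-Glo luminescence after 30 min at room temperature.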

A short description of assay [3]: qHTS assay for small molecule agonists of the antioxidant response element (ARE) signaling pathway (AID 743202; active = well fitted activation curve with a large enough effect in the signal ratio in the repeat runs, not every such curve was filed as active; the % refers to the signal ratio; note: potency is the fitted concentration of half-maximal effect). Put shortly: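 Steps: seed ARE-bla HepG2 cells (2,000/well); incubate 5 h at 37 C; add compounds by pin tool; incubate 16 h at 37 C; add FRET substrate; read fluorescence after 2 h at RT.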
Assay [4] in a line: qHTS assay for small molecule agonists of the antioxidant response element (ARE) signaling pathway - cell viability counter screen (AID 743203; calls by dose curve; note: nearly all actives have a fitted effect of over 55% in size; note: potency is the fitted concentration of half-maximal effect). Put shortly:
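Parallel cytotoxicity read-out for the ARE-bla screen: HepG2 reporter cells, 16 hrs with compounds, then CellTiter-Glo luminescence.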

Assay [5] is described as follows: qHTS assay to identify small molecule agonists of the peroxisome proliferator-activated receptor delta (PPARd) signaling pathway - cell viability counter screen (AID 743211). Note: nearly all actives have a fitted effect of over 55% in size. Note: potency is the fitted concentration of half-maximal effect. The essentials:
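Luminescent ATP viability assay (CellTiter-Glo, 30 min RT) in UAS-bla HEK293H cells carrying the PPAR delta reporter construct, 3000 cells/well, after a 17 h compound treatment at 37 C.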

Assay [6] in a line: qHTS assay to identify small molecule antagonists of the peroxisome proliferator-activated receptor delta (PPARd) signaling pathway - cell viability counter screen (AID 743213). Note: nearly all actives have a fitted effect of over 50% in size. Note: potency is the fitted concentration of half-maximal effect. The essentials: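 Same-well viability: cells pre-incubated 5 h, dosed with compound plus 300 nM L165041, kept 17 h at 37 C, FRET substrate 2 h RT, then CellTiter-Glo 30 min RT and luminescence.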
Assay [7] in a line: qHTS assay to identify small molecule agonists of the farnesoid-X-receptor (FXR) signaling pathway - cell viability counter screen (AID 743218). Note: nearly all actives have a fitted effect of over 45% in size. Note: potency is the fitted concentration of half-maximal effect. The essentials: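 Same-well cytotoxicity check on FXR-UAS-bla HEK 293T cells: 5 h attachment, 16 h compound at 37 C, CellTiter-Glo luminescence read at room temperature after 30 min.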
Assay [8] in a line: qHTS assay to identify small molecule antagonists of the farnesoid-X-receptor (FXR) signaling pathway - cell viability counter screen (AID 743221; active = well fitted cell-killing curve with a large enough effect in the repeat runs, not every such curve was filed as active; note: nearly all actives have a fitted effect of over 50% in size; note: potency is the fitted concentration of half-maximal effect). The essentials: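 In GeneBLAzer FXR-UAS-bla HEK 293T cells stimulated with 50 uM chenodeoxycholic acid (final), compounds acted for 16 h at 37 C. Viability was assessed afterwards by CellTiter-Glo luminescence.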
Assay [9] deals with Vitamin D3 receptor (Homo sapiens) (UniProt P11473). The assay is described as follows: qHTS assay to identify small molecule antagonists of the vitamin D receptor (VDR) signaling pathway (AID 743223; active = well fitted inhibition curve with a large enough effect in the signal ratio in the repeat runs, not every such curve was filed as active; the % refers to the signal ratio; note: potency is the fitted concentration of half-maximal effect). Put shortly: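 Agonist 1alpha,25-dihydroxyvitamin D3 (3 nM in well) was added with each compound to VDR-bla cells preincubated 4 h. Cells stood 16 h at 37C, then FRET substrate 2 h at room temperature; fluorescence intensity recorded.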

The nature of assay [10]: qHTS assay to identify small molecule agonists of the vitamin D receptor (VDR) signaling pathway - cell viability counter screen (AID 743224). Note: nearly all actives have a fitted effect of over 50% in size. Note: potency is the fitted concentration of half-maximal effect. Put shortly: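 Counter screen for cytotoxicity: VDR-bla cells at 2,000 cells/well, 16 h compound exposure, then CellTiter-Glo luminescence after the beta-lactamase measurement.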
Assay [11] in a line: qHTS assay to identify small molecule agonists of the NFkB signaling pathway - cell viability counter screen (AID 1159515; calls by dose curve; note: nearly all actives have a fitted effect of over 55% in size; note: potency is the fitted concentration of half-maximal effect). Put shortly: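 Counter screen run alongside the NFkB-bla agonist assay: ME-180 reporter cells exposed to compounds for 5 hr, then lysed with CellTiter-Glo in the same wells. Luminescence, read after 30 min, reflects viable cells.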
A short description of assay [12]: qHTS assay to identify small molecule antagonists of the vitamin D receptor (VDR) signaling pathway - cell viability counter screen (AID 743225). Note: nearly all actives have a fitted effect of over 50% in size. Note: potency is the fitted concentration of half-maximal effect. The essentials:
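Luminescent cell viability (CellTiter-Glo) in VDR-bla HEK 293T cells after 16 h compound exposure at 37C in the presence of 3 nM final 1-alpha,25-dihydroxy vitamin D3.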

Assay [13] is described as follows: qHTS assay for small molecule activators of the heat shock response signaling pathway - cell viability counter screen (AID 743209). Note: nearly all actives have a fitted effect of over 50% in size. The essentials:
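To flag cytotoxic compounds, HSE-bla HeLa cells plated at 1500 cells/well were dosed for 5 h at 37 C, followed by the reporter FRET read and then CellTiter-Glo, with luminescence recorded 30 min after reagent addition.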

Assay [14] in a line: qHTS assay for small molecule activators of the heat shock response signaling pathway (AID 743210; active = well fitted activation curve with a large enough effect in the signal ratio in the repeat runs, with a control signal flat, not every such curve was filed as active; the % refers to the signal ratio;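 note: HeLa cells with beta-lactamase reporter driven by heat shock elements; series mostly up to about 63 µM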). Put shortly:
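Activation of heat shock element-controlled beta-lactamase expression is measured in HeLa cells by LiveBLAzer FRET fluorescence, with compound exposure lasting 5 h at 37 C and substrate loading 2.5 h at room temperature.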

In assay [15] the target is Peroxisome proliferator-activated receptor delta (Homo sapiens) (UniProt Q03181). Description: qHTS assay to identify small molecule agonists of the peroxisome proliferator-activated receptor delta (PPARd) signaling pathway (AID 743212; calls by dose curve). Put shortly:
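Cells expressing a UAS-driven beta-lactamase reporter (PPARd-bla HEK293H) were given test compounds after a 5 h settle and kept at 37 C. Reporter activity was then measured as FRET fluorescence using LiveBLAzer B/G substrate.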

Assay [16] concerns the target Bile acid receptor (Homo sapiens) (UniProt Q96RI1). The assay is described as follows: qHTS assay to identify small molecule antagonists of the farnesoid-X-receptor (FXR) signaling pathway (AID 743217; active = well fitted inhibition curve with a large enough effect in the signal ratio in the repeat runs, not every such curve was filed as active; the % refers to the signal ratio). Put shortly: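 Quantitative HTS, beta-lactamase reporter format: FXR-UAS-bla HEK 293T cells co-treated 16 h at 37 °C with compounds and 50 uM final chenodeoxycholic acid, then read by B/G FRET fluorescence.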

The target is the same in assay [17]. The assay is described as follows: qHTS assay to identify small molecule agonists of the farnesoid-X-receptor (FXR) signaling pathway (AID 743220; active = well fitted activation curve with a large enough effect in the signal ratio in the repeat runs, not every such curve was filed as active; the % refers to the signal ratio). The essentials:
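FXR-UAS-bla HEK 293T cells carrying a UAS-driven beta-lactamase reporter were plated for 5 h at 37C/5% CO2, then exposed to DMSO-dissolved Tox21 10K compounds for 16 h at 37C. A LiveBLAzer B/G FRET substrate was loaded for 2 h at room temperature before fluorescence reading.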

Several values for one entry are separate records, joined by “and”; a condition that tells them apart may be missing. Identical values can stand only once. Records with an inconclusive call do not appear. The source holds several records for some structures; these can differ, active in one and inactive in another. Activity calls are given as the source filed them. Unless noted, calls come from the whole dose curve; as a rule, active = well fitted curve in the direction sought with a large enough effect in the repeat runs; inconclusive = weak or mixed curves; inactive = no such curve, though single readings can be large; an effect the other way counts as inactive or inconclusive.

Sequence of Vitamin D3 receptor (Homo sapiens) (P11473 whole entry, looked up): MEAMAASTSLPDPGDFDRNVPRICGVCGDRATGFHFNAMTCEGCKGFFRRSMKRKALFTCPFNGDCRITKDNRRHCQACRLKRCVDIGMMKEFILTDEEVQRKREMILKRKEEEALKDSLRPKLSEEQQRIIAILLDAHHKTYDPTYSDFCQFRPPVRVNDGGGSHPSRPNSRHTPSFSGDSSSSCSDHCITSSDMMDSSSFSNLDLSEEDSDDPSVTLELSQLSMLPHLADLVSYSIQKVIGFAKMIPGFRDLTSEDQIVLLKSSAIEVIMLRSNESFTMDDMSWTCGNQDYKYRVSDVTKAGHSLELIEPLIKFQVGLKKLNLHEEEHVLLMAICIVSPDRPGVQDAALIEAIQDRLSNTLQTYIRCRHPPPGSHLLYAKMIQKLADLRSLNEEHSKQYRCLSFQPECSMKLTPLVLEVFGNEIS
Sequence of Bile acid receptor (Homo sapiens) (Q96RI1 whole entry, looked up): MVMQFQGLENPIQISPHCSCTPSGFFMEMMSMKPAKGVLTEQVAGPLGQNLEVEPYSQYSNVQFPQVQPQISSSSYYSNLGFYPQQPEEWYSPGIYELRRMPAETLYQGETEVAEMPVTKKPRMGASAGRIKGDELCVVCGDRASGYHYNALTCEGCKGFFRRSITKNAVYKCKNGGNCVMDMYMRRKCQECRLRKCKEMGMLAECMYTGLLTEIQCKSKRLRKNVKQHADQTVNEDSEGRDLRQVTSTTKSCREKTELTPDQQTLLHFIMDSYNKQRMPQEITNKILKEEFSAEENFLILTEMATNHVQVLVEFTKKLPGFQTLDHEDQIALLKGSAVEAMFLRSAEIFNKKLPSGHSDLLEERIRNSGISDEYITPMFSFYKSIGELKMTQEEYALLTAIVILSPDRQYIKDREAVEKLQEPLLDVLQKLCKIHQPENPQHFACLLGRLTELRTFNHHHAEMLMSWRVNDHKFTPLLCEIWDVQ
Sequence of Peroxisome proliferator-activated receptor delta (Homo sapiens) (Q03181 whole entry, looked up): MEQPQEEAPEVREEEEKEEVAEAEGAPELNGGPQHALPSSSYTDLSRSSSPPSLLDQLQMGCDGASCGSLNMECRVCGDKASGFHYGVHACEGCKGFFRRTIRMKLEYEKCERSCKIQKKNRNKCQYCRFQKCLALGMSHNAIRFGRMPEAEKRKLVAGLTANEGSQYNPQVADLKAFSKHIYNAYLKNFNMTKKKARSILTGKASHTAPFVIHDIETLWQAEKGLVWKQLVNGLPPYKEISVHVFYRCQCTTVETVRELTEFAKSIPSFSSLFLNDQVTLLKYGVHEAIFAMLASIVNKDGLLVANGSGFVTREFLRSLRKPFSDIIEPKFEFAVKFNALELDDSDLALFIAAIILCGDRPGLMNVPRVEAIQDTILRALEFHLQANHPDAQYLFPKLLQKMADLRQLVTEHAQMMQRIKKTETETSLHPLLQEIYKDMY

For the molecule `CCCC[N+]1(C)CCCCC1`, the Potency result in assay [1], in [2], in [3], in assay [4], in assay [5] and in assay [6] was “inactive” in each case. The Potency entry in assay [7], in [8], in assay [9], in assay [10] and in assay [11] was “inactive” in each case.
With `CCCC[n+]1ccccc1`, the Potency entry in assay [1], in [2], in [3], in assay [4], in assay [5] and in assay [6] was “inactive” in each case. In addition, the Potency result in [7], in assay [8], in assay [10], in assay [12] and in assay [11] was “inactive” each time.
With `O=S(=O)(O)O`, the Potency entry in [1], in assay [2], in assay [3], in assay [4], in [13] and in assay [5] was “inactive” throughout. The Potency entry in [6], in assay [7], in [8], in [10] and in assay [11] was “inactive” throughout.
As to `O=C(O)c1nc(Cl)ccc1Cl`, the Potency entry in assay [1], in [2], in assay [3], in assay [4], in [5] and in assay [6] was “inactive” throughout. Besides, the Potency entry in assay [7], in [8], in assay [10] and in assay [11] was “inactive” in each case. Further, the molecule was called inactive in assay [14].
Consider `CCCCCCCCCCCCCC[P+](CCCCCC)(CCCCCC)CCCCCC`, for which the Potency was 61.4 µM (active) and 54.9 µM (active) and inactive in assay [1]; 24.7 µM (active) and 7.82 µM (active) and 2.45 µM (active) in [2]; 24.4 µM (active) and 15.5 µM (active) and inactive in [4]; 7.8 µM (active) and 2.47 µM (active) and 61.6 nM (active) in assay [5]; 15.6 µM (active) and 3.92 µM (active) in [6]; 13.9 µM (active) and 24.7 µM (active) and inactive in [7]. In addition, the Potency was 22 µM (active) and 15.6 µM (active) and inactive in assay [8]; 9.82 µM (active) and 5.54 µM (active) in assay [10]; 19.6 µM (active) and 17.5 µM (active) in assay [12]; 19.6 µM (active) and 24.7 µM (active) and inactive in assay [11]. Moreover, the Potency result in [3] and in [16] was “inactive” in each case. Besides, the outcome in [14], in [15] and in assay [17] was inactive.
As to `CCCC[n+]1cccc(C)c1`, the Potency entry in assay [1], in [2], in [4], in [13], in assay [5] and in assay [6] was “inactive” throughout. The Potency result in assay [7], in [8], in assay [10] and in assay [11] was “inactive” each time. For the same molecule, the Potency in [3] is 60.9 µM (active) and inactive. Moreover, the outcome in [14] was inactive.
As to `CCCC[n+]1ccccc1C`, the Potency entry in [1], in assay [2], in assay [4], in assay [5], in assay [6] and in [7] was “inactive” each time. The Potency result in [8], in [10] and in assay [11] was “inactive” each time. Further, the call in [14] was inactive.
`CC[N+](CC)(CC)CC`: the Potency result in assay [1], in assay [2], in assay [3], in [4], in [13] and in [5] was “inactive” in each case. Further, the Potency entry in [6], in [7], in assay [8], in [9], in [10] and in assay [11] was “inactive” each time. Besides, the outcome in [14] was inactive.
As for `CCCCCCCCCCCCn1cc[n+](C)c1`, the Potency result in assay [3] is “inactive”. The outcome in assay [14] was inactive. Also, the Potency in assay [9] was 55 µM (active); in assay [11], 34.8 µM (active) and inactive.
